SNCA expr inh – reduces expression of the alpha-synuclein gene | HEK-293 SNCA-luciferase knock-in, luminescence, 24 h | Potency, µM (doses to about 57.2 µM), inactives show at the highest dose activity change, negative = inhibition, hits mostly inhibitors | 140,000 compounds, 0.17% hits | AID 1671194;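 note: potency is the fitted concentration of half-maximal effect; plate controls were DMSO cells for no effect and cell-free wells for full effect; nearly all actives have a fitted effect of over 45% in size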
KDM5B inh – inhibitors of human KDM5B histone demethylase; Q9UGL1; KDM5B demethylase, FDH-coupled NADH fluorescence (FDH is formaldehyde dehydrogenase); Potency, µM (top dose mostly 57.7 µM), actives largely listed as inhibitors; 220,000 compounds, 2.6% hits; AID 1347165; note: potency is the fitted concentration of half-maximal effect; 0% is about no effect; nearly all actives have a fitted effect of over 70% in size
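Here, H3K4me3 peptide (12.5 µM in substrate mix) is demethylated by KDM5BΔAP, 200 nM final, after 10 min compound exposure. Formaldehyde product is coupled through FDH (0.25 U/mL in mix) to NADH fluorescence; 30-min ΔRFU feeds dose-response curves.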
IP6K1 inhibitor – IP6K1 kinase inhibition; 140,000 compounds, 0.81% hits; Q92551; activity change, % (series mostly up to about 58 µM); IP6K1 kinase, ADP-Glo luminescence, 2 h; active compounds read low; AID 1645851; in the data active = activity change below about -25%; note: % is set by controls: 0 for no effect and ±100 for the full control effect
Target sequence (Q92551 whole entry, looked up): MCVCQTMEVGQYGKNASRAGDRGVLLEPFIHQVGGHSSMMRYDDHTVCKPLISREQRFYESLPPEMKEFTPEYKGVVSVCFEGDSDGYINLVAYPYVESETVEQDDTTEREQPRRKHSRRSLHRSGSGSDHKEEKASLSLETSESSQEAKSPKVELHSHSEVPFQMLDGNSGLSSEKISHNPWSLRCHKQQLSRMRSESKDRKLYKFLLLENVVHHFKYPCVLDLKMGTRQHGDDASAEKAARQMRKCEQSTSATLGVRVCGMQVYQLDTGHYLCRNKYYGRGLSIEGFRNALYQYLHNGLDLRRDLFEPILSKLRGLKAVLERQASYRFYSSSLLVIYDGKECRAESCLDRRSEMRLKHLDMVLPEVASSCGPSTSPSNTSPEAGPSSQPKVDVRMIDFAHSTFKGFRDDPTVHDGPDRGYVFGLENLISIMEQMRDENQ
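ADP-Glo luminescence measures ADP made by human IP6K1 during a 2 h RT reaction with ATP/IP6 (mix at 1.3 mM/130 uM); top library doses 57.5 and 19.1 uM final.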
HEK293 viab – cell viability loss counter-screen; HEK-293-SNCA-luc viability, GF-AFC fluorescence, 24 h; Potency, µM (series often up to 57.1 µM), for inactives: at the top dose activity change, negative = cytotoxicity, hits mostly cytotoxic; 150,000 compounds, 0.12% hits;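 note: potency is the fitted concentration of half-maximal effect; 0% = DMSO-treated cells and -100% = medium-only wells without cells; nearly all actives have a fitted effect of over 30% in size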
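HEK-293-SNCA-luc cells (1500/well) plated 24 h, then exposed 24 h to a dilution series; GF-AFC added 30 min at 37C, fluorescence 405/540 nm; normalised to medium-only and DMSO wells, Hill fit.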
Starred values were filed as active, the others as inactive; i = inactive; ? = inconclusive; / = no result shown; [ ] = dose if it differs, or a comment. An excerpt weighted towards active compounds, which were near 2.8% of everything screened. Unless noted, calls come from the whole dose curve; as a rule, active = well fitted curve in the direction sought with a large enough effect; inconclusive = small, poorly fitted or top-dose-only effect, or another doubt; inactive = no such curve, though single readings can be large; an effect the other way counts as inactive or inconclusive.

SMILES	SNCA expr inh	KDM5B inh	IP6K1 inhibitor	HEK293 viab
COc1ccc2nc(NS(=O)(=O)c3ccc(Cl)cc3)c(Nc3cc(C)ccc3OC)nc2c1	/	i	/	/
Cn1cccc1CN1CCCCCNC(=O)[C@@H]2CCC[C@@H]21	12%	i	15	5%
COc1cc(F)ccc1-c1cc2c(ccn2CC2CCN(C)CC2)c(N2CCOCC2)n1	-18%[87.6 µM]	?	11	-12%[87.6 µM]
O=C(NCCc1ccccc1F)c1ccncc1	/	i	/	/
O=c1cc(N2CCOCC2)oc2c(N3CCN(c4ccccn4)CC3)nccc12	6%[87.6 µM]	i	-21	-1%[87.6 µM]
O=C(Nc1cc2cccc([N+](=O)[O-])c2oc1=O)c1ccc(F)cc1	/	i	/	/
CC(C)(C)c1ccc(-c2nnc(SCC(=O)N3CCCC3)n2C2CCCC2)cc1	/	i	/	/
COc1ccccc1-c1nc(C(=O)N2CCN(c3ncccn3)CC2)n2ccccc12	?	?	-19	3%
CCC(Sc1nc2nccnc2c(=O)n1Cc1ccccc1Cl)C(=O)NC1CCCCC1 (stereo not drawn)	3.5µM*	i	29	?
COCc1ccc2c(c1)c(OC(C)(C)C(=O)NCC1CCOCC1)nn2Cc1cccnc1	23%	i	0	3%
COc1ccccc1-c1ccc(CN2CCC(NC(=O)Nc3ccccc3F)C2)cc1 (stereo not drawn)	/	/	2	/
C[C@@H]1C[C@H]2O[C@@H]2/C=C\C=C\C(=O)Cc2c(Cl)c(O)cc(O)c2C(=O)O1	/	/	-27*	-11%[12.5 µM]
CS(=O)(=O)c1ccc(CN2CCN3C(=O)N(Cc4ccccn4)C[C@H]3C2)cc1	-9%[87.6 µM]	28µM*	-9	1%[87.6 µM]
COc1ccc(C2Cn3nnc(-c4noc(-c5ccccc5OC)n4)c3CO2)cc1 (stereo not drawn)	-30%	?	-3	21%
Cc1oc2ccn(Cc3ccc(F)cc3)c(=O)c2c1C(=O)N1CCN(c2ccccn2)CC1	-15%	22µM*	12	-15%
Cc1ccc(-c2cccc(CN3CCCC3C(=O)N(C)C)c2)cc1Cl (stereo not drawn)	/	/	20	/
CCc1ccccc1NC(=O)c1nc(-c2ccccc2)oc1C	/	i	/	/
Cn1cc(C(=O)N2CC(Oc3ccc(-c4nc(-c5ccccc5)no4)cc3)C2)cn1	24%	i	5	-2%
c1ccc(CCCN2CC[C@H](c3nnc(-c4ccccc4)o3)C2)cc1	-14%[87.6 µM]	32µM*	25	-14%[87.6 µM]
c1ccc(-c2nnc3ccc(-c4ccoc4)nn23)nc1	-26%[87.6 µM]	32µM*	-17	-7%[87.6 µM]
CCc1ccc(CNCc2ccco2)cc1	/	i	/	/
CC12C(=O)OC(=O)C1(C)C1CCC2O1 (stereo not drawn)	3.5µM*	/	/	?
CC(C)CNc1ccc2c(n1)C(C)(C(=O)NC1COC1)CN(Cc1ccccc1)C2 (stereo not drawn)	?	32µM*	33	?
CC(C)NC(=O)c1cc(-c2ccc(S(C)(=O)=O)cc2)c2cnn(C)c2n1	-20%	89µM*	-8	5%
COc1cccc(-c2nc(-c3nnn4c3COC(c3ccccc3Cl)C4)no2)c1OC (stereo not drawn)	4%	14µM*	11	-7%
SMILES	SNCA expr inh	KDM5B inh	IP6K1 inhibitor	HEK293 viab
CCNc1c(NC(=O)Nc2cc(Cl)ccc2C)c(=O)oc2ccccc12	/	i	/	/
O=C(Nc1ccc(Cl)cc1)c1nc2c(o1)CCN(Cc1cccc(F)c1F)CC2	-34%[87.6 µM]	35µM*	1	-16%[87.6 µM]
CN1[C@@H](CCC(=O)N2CCc3ccccc32)CNC(=O)[C@@H]2[C@H]1CCN2Cc1cccs1	7%	i	4	-11%
O=C(NCCO)c1ccc(-c2ncc3cnc(C4=CCOCC4)cn23)cc1	6%[87.6 µM]	32µM*	-14	2%[87.6 µM]
Cn1ncc2c(Nc3ccccc3)nc(NC3CCCC3)nc21	/	i	/	/
COc1cc(C(=O)Nc2nc3c(s2)C[C@]2(C)CC[C@@H]4[C@H](OC(=O)[C@H]4C)[C@H]2[C@@H]3C)cc(OC)c1OC	20%	28µM*	-5	-4%
COc1ccc(-c2cc3nc4c(c(=O)n3[nH]2)CN(C(=O)CCCc2nc3ccccc3s2)CC4)cc1	?	32µM*	0	3%
O=C(CCC1CCCC1)NCc1nnc2c(-c3nc(C4CC4)no3)cccn12	-3%	11µM*	-4	0%
O=C(Nc1ccc(Br)cc1)C1=C(c2ccccc2)SCCO1	/	i	/	/
O=C(CCCc1nc2ccccc2[nH]1)N1CCc2c(nc3cc(-c4ccccc4)[nH]n3c2=O)C1	22%	32µM*	18	5%
Cc1cc(C)c(NC(=O)Cn2c(=O)n(Cc3ccccc3)c(=O)c3c(C)c(C(=O)N(C)C)sc32)c(C)c1	-12%	i	23	2%
CN(C)C(=O)c1cnn2ncccc12	37%[87.6 µM]	32µM*	11	0%[87.6 µM]
CC(C)c1noc(CN(C)C(=O)c2cc(-c3cnn(C)c3)nc3ccccc23)n1	-7%	28µM*	-3	2%
CC(=O)NNC(=S)Nc1cccc(Cl)c1Cl	/	i	/	/
COc1ccc(C(=O)c2sc(Nc3ccc(F)cc3)nc2N)cc1	/	i	/	/
Brc1csc(CNC2CCCc3c2cnn3Cc2ccccc2)c1 (stereo not drawn)	/	i	/	/
CN(C)CCOCC1(C)COc2ccc(C(=O)NCc3cccc(F)c3)cc2N1 (stereo not drawn)	-8%[87.6 µM]	40µM*	-9	8%[87.6 µM]
COc1cc(-c2ccnc3nc(-c4cccs4)nn23)cc(OC)c1OC	71%	14µM*	1	-1%
O=C(c1ccncc1)N1CCCN(Cc2cccnc2)c2ccccc21	44%	i	0	3%
O=C1N(Cc2ccccn2)C[C@H]2CN(Cc3ccc(C(F)(F)F)cc3)CCN12	?	i	-14	-5%[87.6 µM]
COc1cc(Cl)c(C)cc1NC(=O)Cn1ccn2nc(-c3ccccc3)c(CO)c2c1=O	-2%	16µM*	10	3%
Cn1ccnc1CNc1nccc(-c2cnn(-c3ccccc3F)c2)n1	40%	?	18	2%
O=C(NCc1cccs1)c1nc(-c2ccc(F)cc2)c2cnccn12	-5%[87.6 µM]	40µM*	12	18%[87.6 µM]
CC(C)CNC(=O)c1cc(C2CC2)nc2onc(C3CCNC3)c12 (stereo not drawn)	-7%	100µM*	-4	-2%
CN(C)C(=O)c1cc(-c2ccc(S(C)(=O)=O)cc2)c2cnn(C)c2n1	-1%	79µM*	-2	3%
Cc1cc(S(=O)(=O)N(Cc2ccncc2)C2CC2)ccc1Br	/	i	/	/
Cc1ccccc1OCc1ccc(-c2nc(C#N)c(N3CCN(c4ccccc4)CC3)o2)o1	?	?	1	10%
COc1cccc(C(=O)OCc2cc3ccccc3[nH]c2=O)c1	/	i	/	/
O=C(CCCc1c[nH]c2ccccc12)N1CCc2c(nc3cc(-c4ccccc4)[nH]n3c2=O)C1	-9%	?	23	-4%

Screens deposited in PubChem by National Center for Advancing Translational Sciences (NCATS).
